What follows are sequences tested against RNF219 (assay: pooled miR-30 sensor sort-seq; sequence = guide strand). Details: shRNA.
In the case of TCTGTCTGAAACAAGCAGCTTG, the sensor-assay potency score (higher = more potent) is reported as -0.169. TAGCTTATCCACATCATCTTTC was tested, and the sensor-assay potency score (higher = more potent) was -0.402. For TTGATATAGGTCTTTGTTCTTA, the sensor-assay potency score (higher = more potent) was -0.397. Sequence ATACTTATCACTTCGTTCCAGG has a sensor-assay potency score (higher = more potent) of -0.456. In the case of TAAACAATCTATTTCGTCCTCA, the sensor-assay potency score (higher = more potent) is reported as 0.474. Work on TTTTGGATAAACATAAGCCTGA yielded a sensor-assay potency score (higher = more potent) of -0.319.

What follows are sequences tested against RNF41 in the same assay as above. Details: shRNA.
Sequence TAGCGTCGGTTCATCTGTCTAG has a sensor-assay potency score (higher = more potent) of 0.0647. With ATCTTCGTCAACATCCCCCTGG the sensor-assay potency score (higher = more potent) was -0.316. TCTGATTTCCATCTCTTCCTGA was tested, and the sensor-assay potency score (higher = more potent) was 0.105. AAGATCTTCGTCAACATCCCCC gave a sensor-assay potency score (higher = more potent) of -0.164. Work on TCATCTGTCTAGTCTCTAGTGT yielded a sensor-assay potency score (higher = more potent) of -0.527. ATCTGTCTAGTCTCTAGTGTGG showed a sensor-assay potency score (higher = more potent) of -0.878. TAGTTCTCATAGTAGCGTCGGT was tested, and the sensor-assay potency score (higher = more potent) was -0.784. Sequence TAATTTATAGACATTTTAGGGG has a sensor-assay potency score (higher = more potent) of 0.0646. In the case of TTCAGCTGACGTCTTCTCCAGC, the sensor-assay potency score (higher = more potent) is reported as -0.881. In the case of TTTGACAACATGTTCCGCATGA, the sensor-assay potency score (higher = more potent) is reported as 0.502. Sequence AACATGTTCCGCATGATCCGAG has a sensor-assay potency score (higher = more potent) of -0.3.

Each sequence was assayed against RNMTL1 in the same assay as above. Details: shRNA.
TTGTGAAACTTCATCACTCGTT showed a sensor-assay potency score (higher = more potent) of 0.595. Sequence TTGGTGAGTAACACTTTGCTGC has a sensor-assay potency score (higher = more potent) of -0.11. Work on TTGTCAGCCACATAGACCCGAG yielded a sensor-assay potency score (higher = more potent) of -0.82. With TTTACTATTGTCATTACACTGC the sensor-assay potency score (higher = more potent) was -0.096. In the case of TTCTGTTCCACCACCTCTCCGG, the sensor-assay potency score (higher = more potent) is reported as -0.00954. Sequence TTTCCTGTAACTGTATGACGGC has a sensor-assay potency score (higher = more potent) of -0.465. With TACTATTGTCATTACACTGCTC the sensor-assay potency score (higher = more potent) was 0.0183. In the case of TAGCTTTATTAGACATCTCAGC, the sensor-assay potency score (higher = more potent) is reported as -0.834. TTTATTAGACATCTCAGCCTGG showed a sensor-assay potency score (higher = more potent) of 0.616. Sequence TTATTAGACATCTCAGCCTGGG has a sensor-assay potency score (higher = more potent) of -0.331. TTATTGATAATGGGCATCCGGA was tested, and the sensor-assay potency score (higher = more potent) was -0.992. TGATGCTTCAGGAACTTTCTGG was tested, and the sensor-assay potency score (higher = more potent) was -0.0145.

These sequences were tested against RNPC3 in the same assay as above. Details: shRNA.
Work on TTCTCTAGAAATTCTGCCCTTT yielded a sensor-assay potency score (higher = more potent) of -0.078. TTGGTCTAGCAGATCGAGCAAA gave a sensor-assay potency score (higher = more potent) of -1.03. TTTTTCTTTATCATCTTCGACA showed a sensor-assay potency score (higher = more potent) of -0.554. In the case of TTCTTGAACATGTTTAGCTAAA, the sensor-assay potency score (higher = more potent) is reported as -1.09. For TCGAGCAAACTGAACCACCATG, the sensor-assay potency score (higher = more potent) was -1.27. In the case of TTTCTTGAACATGTTTAGCTAA, the sensor-assay potency score (higher = more potent) is reported as -0.355. Sequence TTCTTTATCATCTTCGACAGGG has a sensor-assay potency score (higher = more potent) of 0.314. With TATATCAAACATGATCCGCTGT the sensor-assay potency score (higher = more potent) was 0.81. TTCCTCACAATTTTGTTCCTTT showed a sensor-assay potency score (higher = more potent) of 1.11. TATTGTTTTAGGTCTTTTGGGC was tested, and the sensor-assay potency score (higher = more potent) was -0.105. TTTGCTAGGATTGTGCTGGAAG gave a sensor-assay potency score (higher = more potent) of -0.549.

Reference: the OligoGym collection
